Laboratory results reported in PubChem BioAssay (EPA / NIEHS).
Calls of active or inactive are those of the source. Rule for the calls: active = hit-call score of the fitted dose curve at least 0.9, where 1 is the maximum; inactive = score below 0.9.

Experiments:
Settings in all cases: mRNA level, 48 h; actives raise or lower the signal
[1] = read-out: DNA damage-inducible transcript 3 (DDIT3), DDIT3 (gene 1649); experiment: LTEA_HepaRG_DDIT3: Life Technologies and Expression Analysis (LTEA) Assay for DNA damage-inducible transcript 3 (DDIT3) using HepaRG (AID 2283488)
Outline: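 HepaRG plated 48 h, switched to serum-free induction medium, dosed 48 h (100 uM top, half-log, 8 pts, 0.5% DMSO, n=2); RNA isolated; DDIT3 by qRT-PCR; bidirectional curve fit vs DMSO.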

[2] = read-out: Pro-epidermal growth factor (Homo sapiens) (UniProt P01133); experiment: LTEA_HepaRG_EGF: Life Technologies and Expression Analysis (LTEA) Assay for Epidermal growth factor (EGF) using HepaRG (AID 2283489)
Outline: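 Concentration-response mRNA assay: HepaRG cells dosed 48 h (max 100 uM, 0.5% DMSO), EGF measured by qRT-PCR and normalized to ACTB/GAPDH/POLR2A.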

[3] = read-out: Early growth response protein 1 (EGR1) transcription factor, EGR1 (gene 1958); experiment: LTEA_HepaRG_EGR1: Life Technologies and Expression Analysis (LTEA) Assay for Early growth response protein 1 (EGR1) transcription factor using HepaRG (AID 2283490)
Outline: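 Read-out is EGR1 mRNA level by qRT-PCR, normalized to three housekeeping genes and analysed for gain or loss of signal against 0.5% DMSO. Source cells: human HepaRG, treated 48 h at up to 100 uM in half-log dilutions.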

[4] = read-out: Ezrin (EZR), EZR (gene 7430); experiment: LTEA_HepaRG_EZR: Life Technologies and Expression Analysis (LTEA) Assay for Ezrin (EZR) using HepaRG (AID 2283491)
Outline: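 HepaRG, 48 h chemical exposure, 8-pt half-log series from 100 uM, 0.5% DMSO vehicle, duplicates. Read-out: EZR mRNA by TaqMan qRT-PCR (Fluidigm array), housekeeping-normalized; bidirectional curve fit vs DMSO baseline.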

[5] = read-out: CYP2C9 (gene 1559); experiment: LTEA_HepaRG_CYP2C9: Life Technologies and Expression Analysis (LTEA) Assay for CYP2C9 using HepaRG (AID 2283484)
Outline: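 Cells plated 48 h, switched to serum-free induction medium, then treated in duplicate for 48 h at eight concentrations (max 100 uM, 0.5% DMSO). RNA then analysed by qRT-PCR for CYP2C9; curves fitted in both directions relative to DMSO.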

[6] = read-out: CYP2E1 (gene 1571); experiment: LTEA_HepaRG_CYP2E1: Life Technologies and Expression Analysis (LTEA) Assay for CYP2E1 using HepaRG (AID 2283485)
Outline: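 Human liver line HepaRG, plated 48 h, then serum-free induction medium + chemical x 48 h; 8-pt CRC from 100 uM, half-log, 0.5% DMSO, n=2. Readout: CYP2E1 mRNA qRT-PCR vs ACTB/GAPDH/POLR2A; bidirectional fit vs DMSO.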

[7] = read-out: CYP3A5 (gene 1577); experiment: LTEA_HepaRG_CYP3A5: Life Technologies and Expression Analysis (LTEA) Assay for CYP3A5 using HepaRG (AID 2283493)
Outline: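 HepaRG plated 48 h, switched to serum-free induction medium, chemicals added 48 h (max 100 uM, half-log, 0.5% DMSO). RNA isolated; CYP3A5 by TaqMan qRT-PCR. Gain/loss vs DMSO.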

[8] = read-out: CYP4A11 (gene 1579); experiment: LTEA_HepaRG_CYP4A11: Life Technologies and Expression Analysis (LTEA) Assay for CYP4A11 using HepaRG (AID 2283486)
Outline: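 Human hepatic HepaRG cultures receive duplicate 48 h exposures across a concentration-response series topping at 100 uM. Expression changes in CYP4A11 are measured by qRT-PCR relative to DMSO controls.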

[9] = read-out: Cytochrome P450 3A4 (Homo sapiens) (UniProt P08684); experiment: LTEA_HepaRG_CYP3A4: Life Technologies and Expression Analysis (LTEA) Assay for CYP3A4 using HepaRG (AID 2283487)
Outline: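 CYP3A4 transcript measured by TaqMan qRT-PCR and normalized to three housekeeping genes after 48 h chemical exposure of human HepaRG cells. Top concentration 100 uM, half-log steps, 0.5% DMSO vehicle; gain or loss fitted against DMSO baseline.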

[10] = read-out: Cytochrome P450 3A7 (Homo sapiens) (UniProt P24462); experiment: LTEA_HepaRG_CYP3A7: Life Technologies and Expression Analysis (LTEA) Assay for CYP3A7 using HepaRG (AID 2283492)
Outline: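 qRT-PCR of CYP3A7 in HepaRG lysates after 48 h treatment; concentration-response (8 points, max 100 uM) analysed bidirectionally relative to 0.5% DMSO controls.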

Measured: AC50

Cytochrome P450 3A7 (Homo sapiens), sequence (P24462 whole entry, looked up): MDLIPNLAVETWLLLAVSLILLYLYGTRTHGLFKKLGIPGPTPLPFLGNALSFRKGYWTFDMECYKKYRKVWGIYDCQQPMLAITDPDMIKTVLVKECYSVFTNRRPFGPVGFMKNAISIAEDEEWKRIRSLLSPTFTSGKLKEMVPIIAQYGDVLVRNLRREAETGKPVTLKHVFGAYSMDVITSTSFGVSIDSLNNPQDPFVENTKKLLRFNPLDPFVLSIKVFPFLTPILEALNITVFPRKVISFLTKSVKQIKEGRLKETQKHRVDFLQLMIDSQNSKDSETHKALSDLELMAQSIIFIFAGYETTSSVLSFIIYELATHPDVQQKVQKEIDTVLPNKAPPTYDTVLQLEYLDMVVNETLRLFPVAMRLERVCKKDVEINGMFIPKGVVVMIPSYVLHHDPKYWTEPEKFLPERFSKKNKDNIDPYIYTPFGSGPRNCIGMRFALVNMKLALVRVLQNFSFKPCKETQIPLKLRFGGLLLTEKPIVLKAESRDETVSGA
Cytochrome P450 3A4 (Homo sapiens), sequence (P08684 whole entry, looked up): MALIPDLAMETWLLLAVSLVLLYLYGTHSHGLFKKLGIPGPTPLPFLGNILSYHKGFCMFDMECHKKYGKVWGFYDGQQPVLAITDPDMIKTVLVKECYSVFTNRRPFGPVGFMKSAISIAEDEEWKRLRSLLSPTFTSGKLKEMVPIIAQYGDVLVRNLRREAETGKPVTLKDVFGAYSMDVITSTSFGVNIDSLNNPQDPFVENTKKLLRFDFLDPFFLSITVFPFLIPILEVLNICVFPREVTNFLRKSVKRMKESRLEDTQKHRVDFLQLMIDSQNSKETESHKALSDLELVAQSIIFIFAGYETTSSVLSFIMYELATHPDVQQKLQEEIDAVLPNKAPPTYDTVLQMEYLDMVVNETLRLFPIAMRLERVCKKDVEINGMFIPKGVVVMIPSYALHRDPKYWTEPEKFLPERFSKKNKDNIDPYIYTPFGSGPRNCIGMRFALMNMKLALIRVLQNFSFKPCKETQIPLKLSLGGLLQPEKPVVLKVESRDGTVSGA

O=C(c1ccccc1)c1ccccc1
inactive: [1] | [2] | [3] | [4]

CS(=O)(=O)c1ccc([C@@H](CC2CCCC2)C(=O)Nc2cnccn2)cc1Cl
inactive: [2] | [4]
active: [1] 71.2 µM | [3] 83.9 µM

CCCCCCCCCCCCOS(=O)(=O)O
active: [5] 79 µM | [6] 92.9 µM | [1] 71.9 µM
inactive: [2] | [3] | [4] | [7]

CCC(C)c1ccccc1O (configuration not stated)
inactive: [5] | [6] | [8] | [9] | [1] | [2] | [3] | [4] | [10] | [7]

CCCCc1oc2ccccc2c1C(=O)c1cc(I)c(OCCN(CC)CC)c(I)c1
inactive: [2]
active: [1] 56.8 µM | [3] 61 µM | [4] 58.2 µM

CC(=O)Nc1ccc(O)cc1
inactive: [5] | [6] | [8] | [9] | [1] | [2] | [3] | [4] | [10] | [7]

CN(Cc1cnc2nc(N)nc(N)c2n1)c1ccc(C(=O)N[C@@H](CCC(=O)O)C(=O)O)cc1
active: [6] 0.222 µM | [3] 0.121 µM | [7] 0.0985 µM
inactive: [8] | [9] | [1] | [2] | [4] | [10]

CCCCC=O
inactive: [5] | [6] | [8] | [9] | [1] | [2] | [3] | [4] | [10] | [7]

OCC(CO)(CBr)CBr
active: [8] 0.411 µM
inactive: [5] | [6] | [9] | [1] | [2] | [3] | [4] | [10] | [7]

CN(C)CCOC(c1ccccc1)c1ccccc1
inactive: [1] | [2] | [3] | [4]

O=C1NS(=O)(=O)c2ccccc21
inactive: [5] | [6] | [8] | [9] | [1] | [2] | [3] | [4] | [10] | [7]

Cc1[nH]nc2c1N=C(c1ccccc1Cl)c1cc([N+](=O)[O-])ccc1N2
inactive: [1] | [2] | [3]
active: [5] 5.12 µM | [6] 10.1 µM | [8] 5.26 µM | [9] 77.6 µM | [4] 1.38 µM | [10] 2.83 µM | [7] 13.4 µM

CCCCC(CC)C(=O)O (configuration not stated)
inactive: [5] | [6] | [8] | [9] | [1] | [2] | [3] | [4] | [10] | [7]

O=C(CCCN1CCC(O)(c2ccc(Cl)cc2)CC1)c1ccc(F)cc1
active: [5] 77.8 µM | [6] 66.2 µM | [8] 73.5 µM | [1] 73.9 µM | [3] 94.4 µM | [10] 75.8 µM
inactive: [2] | [4] | [7]

N=C(N)c1ccc(OCCCCCOc2ccc(C(=N)N)cc2)cc1
inactive: [4]
active: [6] 6.51 µM | [8] 3.02 µM | [1] 3.45 µM | [2] 22.2 µM | [3] 27.1 µM

CCCCCCCCCCCCCCC
active: [6] 1.94 µM | [9] 8.75 µM | [10] 14.9 µM
inactive: [5] | [8] | [1] | [2] | [3] | [4] | [7]
